# Source: PubChem BioAssay
# Assays:
# [1] = biological target: Tumor necrosis factor receptor superfamily member 10B (Homo sapiens) (UniProt O14763); test: caspase-8 TRAIL sensitization, hit retest, confirmation, cell-based, NB7+caspase-8, with/without TRAIL, luminescence panel (AID 651596); conditions: NB7 neuroblastoma + caspase-8, TRAIL sensitization, luminescence viability, with TRAIL, mean of runs, at 10 µM, stronger effect = higher value
# [2] = as above; conditions: NB7 neuroblastoma + caspase-8, without TRAIL, luminescence viability, without TRAIL, mean of runs, at 10 µM
# Chain of Tumor necrosis factor receptor superfamily member 10B (Homo sapiens) (O14763 whole entry, looked up): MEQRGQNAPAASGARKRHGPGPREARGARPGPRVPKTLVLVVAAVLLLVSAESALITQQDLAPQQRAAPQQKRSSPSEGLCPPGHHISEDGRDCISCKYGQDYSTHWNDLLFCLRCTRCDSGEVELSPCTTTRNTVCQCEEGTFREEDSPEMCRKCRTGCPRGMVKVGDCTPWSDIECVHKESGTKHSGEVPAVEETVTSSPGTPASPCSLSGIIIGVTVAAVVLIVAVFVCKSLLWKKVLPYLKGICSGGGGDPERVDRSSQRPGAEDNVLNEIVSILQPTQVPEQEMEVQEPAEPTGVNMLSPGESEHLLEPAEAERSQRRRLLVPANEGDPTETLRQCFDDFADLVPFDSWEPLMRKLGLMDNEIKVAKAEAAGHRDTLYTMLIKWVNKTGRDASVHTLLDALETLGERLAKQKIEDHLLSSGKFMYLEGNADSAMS
SMILES,activity [1],activity [2]
CCCc1cc2c(=O)c(-c3ccc4c(c3)OCCO4)coc2cc1OC(=O)c1ccco1,65.5%,66.4%
COc1ccccc1NC(CC(=O)c1ccccc1)C(=O)OCC(=O)c1ccc(F)cc1 (stereo unspecified),69.5%,65.9%
Cc1ccnc(NC(=S)NC(=O)c2ccco2)c1,65.5%,57.7%
O=C(Nc1nc2ccccc2[nH]1)c1ccc([N+](=O)[O-])cc1,53.4%,35%
Cc1ccc(Nc2nc(CSc3nnnn3C)cs2)cc1,23.2%,8.93%
COc1ccc(-c2cc(C(=O)OCC(=O)N3CCOCC3)c3ccccc3n2)cc1,36.6%,49.6%
CCc1ccc(CNC(=O)Cc2ccc(NC(=O)C3=C(C)OCCS3)cc2)cc1,58.8%,59%
COc1ccc(C(=O)Nc2ccccc2C(=O)N/N=C/c2cccc3ccccc23)cc1,98.8%,95.8%
COc1ccc2sc(N(CCCN(C)C)C(=O)c3ccc(S(=O)(=O)N4CCc5ccccc5C4)cc3)nc2c1,82.4%,69.3%
O=C(NC(=S)Nc1nc2ccc(F)cc2s1)c1ccco1,85.3%,77.4%
Cc1csc(C(C#N)C(=O)c2cc3ccccc3o2)n1 (stereo unspecified),57.3%,61.2%
Oc1ccc(-c2cn3cc(C(F)(F)F)ccc3n2)cc1,89.1%,87.5%
Brc1ccc(-c2cn3ccccc3n2)s1,52.6%,38.7%
Cc1onc(-c2ccccc2Cl)c1C(=O)O/N=C(\N)c1ccccc1,99%,98.1%
Clc1ccc(CN2CCc3c([nH]c4ccccc34)C2)cc1Cl,-9.62%,-14.6%
CCC(C)c1ccc2oc(-c3ccc(NC(=O)Cn4cnc5c(=O)n(C)c(=O)n(C)c54)cc3)nc2c1 (stereo unspecified),85.3%,66.9%
COc1ccc(-c2csc(NC(=O)C3CCN(c4ncnc5sc(C)c(C)c45)CC3)n2)cc1OC,84.3%,62.9%
O=C(N/N=C/c1cc(O)ccc1[N+](=O)[O-])c1ccc2c(c1)OCCO2,91%,87.7%
